Here are results for eight molecules from PubChem BioAssay (Tox21).

Values without a mark were called inactive. Results filed as inconclusive are left out. Active and inactive are the calls of the source. Unless noted, the call rests on the fitted dose curve; in most records, active means well fitted curve in the direction sought with a large enough effect in the repeat runs; inconclusive means weak or mixed curves; inactive means no such curve, though single readings can be large; an effect the other way counts as inactive or inconclusive.

Experiment [1] has as its target Estrogen receptor beta (Homo sapiens) (UniProt Q92731). Nature of the experiment: qHTS assay to identify small molecule agonists of the estrogen receptor beta (ER-beta) signaling pathway (AID 1259377; active means well fitted activation curve with a large enough effect in the signal ratio in the repeat runs, not every such curve was filed as active; the % refers to the signal ratio). Summed up: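 HEK293T ER-beta-UAS-bla; 2% charcoal-stripped FBS; cells pre-incubated 6 hr, compound 16 hr, 37C/5% CO2; LiveBLAzer B/G FRET substrate 2 h RT; fluorescence intensity read.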
(qHTS replaces the single test concentration by a dilution series.)

Experiment [2] shares this target. Nature of the experiment: qHTS assay to identify small molecule antagonists of the estrogen receptor beta (ER-beta) signaling pathway (AID 1259378; active means well fitted inhibition curve with a large enough effect in the signal ratio in the repeat runs, not every such curve was filed as active; the % refers to the signal ratio). In outline: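 ER-beta-UAS-bla HEK293T cells in 2% charcoal-stripped FBS medium treated with compound plus 1nM final 17-beta-estradiol for 16 hr at 37C. Beta-lactamase reporter read by FRET substrate fluorescence after 2 hours at room temperature.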

A short description of experiment [3]: qHTS assay to identify small molecule agonists of the estrogen receptor beta (ER-beta) signaling pathway - cell viability counter screen (AID 1259380). Further: nearly all actives have a fitted effect of over 30% in size. Further: potency means the concentration at half of the fitted maximal effect. In outline: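 Cytotoxicity is measured in parallel with the reporter screen: after 16 hr compound exposure at 37C and a 2 hr LiveBLAzer step, CellTiter-Glo is added to the same ER-beta-UAS-bla HEK293T wells and luminescence read after 30 min.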

Experiment [4] can be described thus: qHTS assay to identify small molecule antagonists of the estrogen receptor beta (ER-beta) signaling pathway - cell viability counter screen (AID 1259382). Further: nearly all actives have a fitted effect of over 55% in size. Further: potency means the concentration at half of the fitted maximal effect. In outline: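 Cytotoxicity counter screen multiplexed with the beta-lactamase antagonist assay: GripTite HEK293T ER-beta-bla cells were treated 16 hr with test chemicals in the presence of 1nM 17-beta-estradiol, and viability was measured by CellTiter-Glo.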

Experiment [5] in a line: qHTS assay to identify small molecule agonists or antagonists of the thyroid stimulating hormone receptor (TSHR) signaling pathway - wild type cell line counter screen (AID 1259384; calls by dose curve). Summed up: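 Wild-type Hek293 cells, 800/well, 18 h at 37C, then compound with Ro20-1724 for 30 min RT. cAMP by HTRF (cAMP-d2/anti-cAMP cryptate), 1 h RT, fluorescence read. 15 concentrations, triplicates.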

The target in experiment [6] is Thyrotropin receptor (Homo sapiens) (UniProt P16473). The experiment can be described thus: qHTS assay to identify small molecule antagonists of the thyroid stimulating hormone receptor (TSHR) signaling pathway (AID 1259385; calls by dose curve; further: nearly all actives have a fitted effect of over 20% in size). Summed up:
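TSHR-HEK293 cells (800/well) plated 18 h, then compounds with Ro20-1724 and TSH at 1.5 ng/mL final, 30 min at room temperature. cAMP quantified by HTRF (cAMP-d2/anti-cAMP-cryptate, 1 h); 15 concentrations in triplicate.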

Experiment [7] can be described thus: qHTS assay to identify small molecule agonists of the estrogen receptor alpha (ER-alpha) signaling pathway in the presence of an antagonist - cell viability counter screen (AID 1259386).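 Further: series mostly up to about 92 µM; cells exposed to compounds for 22 h at 37 °C before the viability read; nearly all actives have a fitted effect of over 30% in size.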 In outline: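 Cytotoxicity was measured in parallel with the ERE-luciferase agonist screen, in the same wells. The cells were VM7Luc4E2, which endogenously express ER-alpha, and treatment was with compounds plus 10.0nM ICI-182,780 for 22hr.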

The target in experiment [8] is Progesterone receptor (Homo sapiens) (UniProt P06401). Nature of the experiment: qHTS assay to identify small molecule antagonists of the progesterone receptor (PR) signaling pathway (AID 1346795; active means well fitted inhibition curve with a large enough effect in the signal ratio in the repeat runs, not every such curve was filed as active; the % refers to the signal ratio). In outline: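 Read-out is fluorescence from the LiveBLAzer B/G FRET substrate, cleaved by a UAS-controlled beta-lactamase in PR-UAS-bla HEK293T cells after 16 hr exposure to compound plus 1 nM promegestone (final), followed by 2 hr at room temperature.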
Sequence of Progesterone receptor (Homo sapiens) (P06401 whole entry, looked up): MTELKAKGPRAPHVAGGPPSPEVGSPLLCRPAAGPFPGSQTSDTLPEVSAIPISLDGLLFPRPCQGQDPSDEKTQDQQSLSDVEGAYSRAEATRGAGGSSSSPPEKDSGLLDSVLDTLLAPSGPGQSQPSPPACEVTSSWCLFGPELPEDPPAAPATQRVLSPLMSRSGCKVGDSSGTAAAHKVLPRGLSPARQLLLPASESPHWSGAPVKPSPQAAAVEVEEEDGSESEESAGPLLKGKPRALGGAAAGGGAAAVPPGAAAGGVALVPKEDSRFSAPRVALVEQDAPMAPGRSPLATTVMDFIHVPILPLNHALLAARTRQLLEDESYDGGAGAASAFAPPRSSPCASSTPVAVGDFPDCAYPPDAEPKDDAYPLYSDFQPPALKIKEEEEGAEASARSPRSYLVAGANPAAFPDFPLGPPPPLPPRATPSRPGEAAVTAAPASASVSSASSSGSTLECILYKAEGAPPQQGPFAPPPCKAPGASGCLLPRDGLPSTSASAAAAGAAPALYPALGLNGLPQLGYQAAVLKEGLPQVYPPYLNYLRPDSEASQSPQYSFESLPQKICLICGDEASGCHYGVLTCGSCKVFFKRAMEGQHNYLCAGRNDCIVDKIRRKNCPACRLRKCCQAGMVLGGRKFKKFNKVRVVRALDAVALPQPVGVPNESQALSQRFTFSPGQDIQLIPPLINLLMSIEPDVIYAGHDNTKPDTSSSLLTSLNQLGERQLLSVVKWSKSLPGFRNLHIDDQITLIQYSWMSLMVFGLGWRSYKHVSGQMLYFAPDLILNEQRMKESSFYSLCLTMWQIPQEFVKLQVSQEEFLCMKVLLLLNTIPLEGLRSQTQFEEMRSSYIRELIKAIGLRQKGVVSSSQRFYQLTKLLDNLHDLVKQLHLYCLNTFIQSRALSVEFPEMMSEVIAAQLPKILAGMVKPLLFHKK

The nature of experiment [9]: qHTS assay to identify small molecule antagonists of the progesterone receptor (PR) signaling pathway - cell viability counter screen (AID 1346798). Further: series mostly up to about 92 µM; nearly all actives have a fitted effect of over 50% in size. In outline: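 HEK293T PR-UAS-bla, 2% charcoal-stripped FBS; 4 hr pre-plate; cpd + R5020, 16 h 37C; LiveBLAzer read first; then CellTiter-Glo 30 min RT, luminescence.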
A short description of experiment [10]: qHTS assay to identify small molecule agonists of the progesterone receptor (PR) signaling pathway - cell viability counter screen (AID 1346799; calls by dose curve; further: nearly all actives have a fitted effect of over 45% in size; further: potency means the concentration at half of the fitted maximal effect). In outline: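 Luminescence from CellTiter-Glo, added after the beta-lactamase FRET read in the same wells, gave cytotoxicity in PR-UAS-bla HEK293T cells treated with compounds for 16 hr at 37C.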
Experiment [11] is described as follows: qHTS assay to identify small molecule antagonists of the TGF-beta/Smad signaling pathway - cell viability counter screen (AID 1346824). Further: nearly all actives have a fitted effect of over 50% in size. Summed up:
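SBE-bla HEK 293T cells, incubated overnight, then compound plus 0.25 ng/mL TGF-beta1 (stock added) for 5 hr at 37 C. Viability was read in the same wells by CellTiter-Glo luminescence after 30 min at room temperature.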

A short description of experiment [12]: qHTS assay to identify small molecule agonists of the TGF-beta/Smad signaling pathway - cell viability counter screen (AID 1346829). Further: top concentration of the series differs between compounds; nearly all actives have a fitted effect of over 45% in size. In outline:
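In parallel with the Smad reporter read, viability of HEK 293T cells stably carrying SBE-bla is quantified by ATP luminescence following 5 hr compound treatment.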

A short description of experiment [13]: qHTS assay to identify small molecule agonists of the TGF-beta/Smad signaling pathway (AID 1346859; active means well fitted activation curve with a large enough effect in the signal ratio in the repeat runs, not every such curve was filed as active; the % refers to the signal ratio; further: series mostly up to about 77 µM). Summed up: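 SBE-bla HEK 293T, 4,000 cells/well, plated o/n; cpd in DMSO, 5 hr, 37 C/5% CO2; B/G FRET substrate 2 hr RT; ex 405, em 460/530 nm.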
For experiment [14], the target named is Thyrotropin-releasing hormone receptor (Homo sapiens) (UniProt P34981). Nature of the experiment: qHTS assay to identify small molecule antagonists of the thyrotropin-releasing hormone receptor (TRHR) signaling pathway (AID 1346877; active means well fitted inhibition curve with a large enough effect in the repeat runs, not every such curve was filed as active; further: series mostly up to about 51 µM). Summed up: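 Antagonism is measured as suppression of the calcium response to 1 nM TRH in TRHR-HEK293 cells that have been dye-loaded for 2 h at 37 °C after overnight plating. Each compound is tested at 15 concentrations in triplicate.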
Sequence of Thyrotropin-releasing hormone receptor (Homo sapiens) (P34981 whole entry, looked up): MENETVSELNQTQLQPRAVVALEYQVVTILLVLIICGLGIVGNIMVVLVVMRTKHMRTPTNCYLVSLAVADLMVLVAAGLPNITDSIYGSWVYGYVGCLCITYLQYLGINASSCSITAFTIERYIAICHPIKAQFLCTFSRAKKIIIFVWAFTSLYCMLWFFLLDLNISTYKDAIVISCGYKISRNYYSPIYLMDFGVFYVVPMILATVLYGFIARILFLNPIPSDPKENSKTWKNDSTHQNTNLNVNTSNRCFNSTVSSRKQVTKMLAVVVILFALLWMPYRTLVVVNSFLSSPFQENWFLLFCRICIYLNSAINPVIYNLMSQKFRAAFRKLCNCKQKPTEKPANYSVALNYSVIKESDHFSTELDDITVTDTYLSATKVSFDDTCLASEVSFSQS

For experiment [15], the target named is Progesterone receptor (Homo sapiens) (UniProt P06401). The experiment can be described thus: qHTS assay to identify small molecule agonists of the progesterone receptor (PR) signaling pathway (AID 1346784; calls by dose curve; further: nearly all actives have a fitted effect of over 30% in size). Summed up: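 Beta-lactamase reporter read-out: after 16 hr compound treatment at 37C and a further 2 hr at room temperature with LiveBLAzer B/G FRET substrate, fluorescence was measured in PR-UAS-bla HEK 293T cells grown in 2% charcoal-stripped serum.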

Experiment [16] addresses Thyrotropin-releasing hormone receptor (Homo sapiens) (UniProt P34981). Nature of the experiment: qHTS assay to identify small molecule agonists of the thyrotropin-releasing hormone receptor (TRHR) signaling pathway (AID 1346891; calls by dose curve; further: potency means the concentration at half of the fitted maximal effect; on activation: series mostly up to about 58 µM). In outline:
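Intracellular calcium rise, read as fluorescence every second for 3 min, served as the agonist signal in dye-loaded HEK293 cells expressing TRHR; each compound ran at 15 concentrations in triplicate.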

Experiment [17] addresses Estrogen receptor (Homo sapiens) (UniProt P03372). Nature of the experiment: qHTS assay to identify small molecule agonists of the estrogen receptor alpha (ER-alpha) signaling pathway in the presence of an antagonist (AID 1259383; calls by dose curve; further: top concentration of the series differs between compounds; nearly all actives have a fitted effect of over 15% in size). Summed up: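 Agonist-mode confirmation in the presence of the ER antagonist ICI-182,780 at 10.0nM final. Breast-derived VM7Luc4E2 reporter cells were exposed to compounds for 22hr, and ERE-driven luciferase was quantified by luminescence.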

A short description of experiment [18]: qHTS assay to identify small molecule agonists of the androgen receptor (AR) signaling pathway in the presence of an antagonist - cell viability counter screen (AID 1259379).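 Further: MDA-kb2 human breast cancer cells carrying an MMTV luciferase reporter; series mostly up to about 92 µM; nearly all actives have a fitted effect of over 25% in size.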 Summed up:
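Cytotoxicity is assessed by CellTiter-Fluor in MDA-kb2 cells carrying an MMTV-driven luciferase reporter. Cells receive 3.0uM nilutamide plus compounds at 15 concentrations and incubate 16 hr at 37C without CO2 before fluorescence reading.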

Experiment [19] addresses Androgen receptor (Homo sapiens) (UniProt P10275). Nature of the experiment: qHTS assay to identify small molecule agonists of the androgen receptor (AR) signaling pathway in the presence of an antagonist (AID 1259381; calls by dose curve; further: nearly all actives have a fitted effect of over 15% in size). In outline: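 Agonist-mode confirmation screen: human MDA-kb2 cells stably expressing luciferase under an MMTV promoter bearing AR and GR response elements, co-treated with 3.0uM nilutamide (final). Luminescence measured after 16hr compound incubation.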

The nature of experiment [20]: qHTS assay to identify small molecule antagonists of the sonic hedgehog signaling (Shh) pathway (AID 1259369; calls by dose curve; further: nearly all actives have a fitted effect of over 45% in size). In outline: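 Cells are plated and held 4hr at 37 C, compounds (DMSO) are pinned in, conditioned medium is added to stimulate the pathway, and after 24hr luciferase reagent is added for 30min before luminescence is read.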

Sequence of Estrogen receptor (Homo sapiens) (P03372 whole entry, looked up): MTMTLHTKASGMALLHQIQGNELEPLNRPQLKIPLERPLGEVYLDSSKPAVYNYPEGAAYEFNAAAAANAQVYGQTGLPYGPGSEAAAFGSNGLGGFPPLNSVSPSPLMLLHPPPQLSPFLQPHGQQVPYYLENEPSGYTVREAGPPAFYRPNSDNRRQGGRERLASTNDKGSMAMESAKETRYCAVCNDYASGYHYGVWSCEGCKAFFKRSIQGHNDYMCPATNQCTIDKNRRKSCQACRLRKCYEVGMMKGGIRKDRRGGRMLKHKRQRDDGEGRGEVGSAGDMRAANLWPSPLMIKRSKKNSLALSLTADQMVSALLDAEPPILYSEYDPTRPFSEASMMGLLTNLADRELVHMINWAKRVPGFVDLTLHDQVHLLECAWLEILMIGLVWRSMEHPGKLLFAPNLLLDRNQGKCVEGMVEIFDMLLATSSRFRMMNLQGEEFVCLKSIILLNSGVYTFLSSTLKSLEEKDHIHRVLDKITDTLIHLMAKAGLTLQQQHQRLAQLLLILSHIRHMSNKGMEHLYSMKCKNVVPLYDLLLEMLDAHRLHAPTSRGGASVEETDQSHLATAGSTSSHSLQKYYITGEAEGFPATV
Sequence of Estrogen receptor beta (Homo sapiens) (Q92731 whole entry, looked up): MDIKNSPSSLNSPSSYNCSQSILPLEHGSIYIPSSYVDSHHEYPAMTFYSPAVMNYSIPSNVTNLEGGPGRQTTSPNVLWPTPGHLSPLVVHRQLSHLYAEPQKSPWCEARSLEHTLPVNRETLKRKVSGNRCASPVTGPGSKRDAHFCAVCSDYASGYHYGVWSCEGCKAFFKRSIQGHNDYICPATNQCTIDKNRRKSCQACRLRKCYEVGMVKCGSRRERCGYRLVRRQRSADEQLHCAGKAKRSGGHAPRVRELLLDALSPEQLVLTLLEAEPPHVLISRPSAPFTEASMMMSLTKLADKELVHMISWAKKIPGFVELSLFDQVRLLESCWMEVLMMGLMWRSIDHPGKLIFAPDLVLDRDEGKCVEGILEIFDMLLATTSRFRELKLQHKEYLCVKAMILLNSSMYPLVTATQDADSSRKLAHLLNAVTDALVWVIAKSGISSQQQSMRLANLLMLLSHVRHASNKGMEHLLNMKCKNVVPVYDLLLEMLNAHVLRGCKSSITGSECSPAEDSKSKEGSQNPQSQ
Sequence of Thyrotropin receptor (Homo sapiens) (P16473 whole entry, looked up): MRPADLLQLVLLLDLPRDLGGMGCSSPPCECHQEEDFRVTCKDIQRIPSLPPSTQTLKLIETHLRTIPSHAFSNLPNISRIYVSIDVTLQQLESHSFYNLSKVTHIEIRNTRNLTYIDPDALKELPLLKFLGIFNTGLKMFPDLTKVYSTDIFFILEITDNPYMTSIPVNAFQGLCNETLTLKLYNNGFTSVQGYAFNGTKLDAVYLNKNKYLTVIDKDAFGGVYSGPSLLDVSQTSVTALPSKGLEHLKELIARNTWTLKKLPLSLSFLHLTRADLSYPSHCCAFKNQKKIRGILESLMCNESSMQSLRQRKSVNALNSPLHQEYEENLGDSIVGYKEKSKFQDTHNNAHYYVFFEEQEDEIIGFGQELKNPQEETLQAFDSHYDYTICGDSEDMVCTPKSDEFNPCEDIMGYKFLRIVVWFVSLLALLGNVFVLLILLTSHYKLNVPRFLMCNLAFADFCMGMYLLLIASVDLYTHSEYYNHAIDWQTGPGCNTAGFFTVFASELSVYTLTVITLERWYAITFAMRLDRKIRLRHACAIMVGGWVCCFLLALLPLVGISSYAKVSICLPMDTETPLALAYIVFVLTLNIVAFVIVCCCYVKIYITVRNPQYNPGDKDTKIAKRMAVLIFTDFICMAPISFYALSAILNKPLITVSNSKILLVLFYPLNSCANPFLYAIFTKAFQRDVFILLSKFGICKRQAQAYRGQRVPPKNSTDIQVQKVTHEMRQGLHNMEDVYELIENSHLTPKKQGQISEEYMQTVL
Sequence of Androgen receptor (Homo sapiens) (P10275 whole entry, looked up): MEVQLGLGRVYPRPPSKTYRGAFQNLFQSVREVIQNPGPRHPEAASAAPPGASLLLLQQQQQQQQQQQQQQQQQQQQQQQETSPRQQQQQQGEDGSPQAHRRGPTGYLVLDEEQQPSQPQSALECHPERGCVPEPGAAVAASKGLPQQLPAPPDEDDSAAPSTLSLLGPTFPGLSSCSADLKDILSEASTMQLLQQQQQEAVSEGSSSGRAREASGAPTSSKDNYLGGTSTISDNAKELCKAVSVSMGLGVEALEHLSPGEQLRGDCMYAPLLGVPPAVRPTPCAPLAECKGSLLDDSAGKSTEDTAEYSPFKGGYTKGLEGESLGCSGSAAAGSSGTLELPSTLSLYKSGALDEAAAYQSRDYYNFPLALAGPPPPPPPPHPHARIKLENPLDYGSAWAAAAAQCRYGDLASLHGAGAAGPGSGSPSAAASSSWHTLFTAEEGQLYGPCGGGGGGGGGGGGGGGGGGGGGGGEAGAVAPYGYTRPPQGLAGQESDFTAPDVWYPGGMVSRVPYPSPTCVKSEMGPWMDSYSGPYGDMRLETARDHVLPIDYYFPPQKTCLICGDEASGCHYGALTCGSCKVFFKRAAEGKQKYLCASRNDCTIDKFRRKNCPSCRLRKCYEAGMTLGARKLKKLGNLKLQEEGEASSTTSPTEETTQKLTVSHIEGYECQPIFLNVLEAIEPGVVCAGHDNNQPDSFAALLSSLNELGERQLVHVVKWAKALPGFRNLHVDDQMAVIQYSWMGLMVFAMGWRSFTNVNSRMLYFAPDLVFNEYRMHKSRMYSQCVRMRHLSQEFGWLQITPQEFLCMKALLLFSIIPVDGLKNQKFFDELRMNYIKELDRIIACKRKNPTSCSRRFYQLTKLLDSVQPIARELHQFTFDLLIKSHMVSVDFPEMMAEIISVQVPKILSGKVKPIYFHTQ

On to `CC1=CCCC(C)(C)C12CCC(C)O2` (centres undefined), for which the Potency result in [1], in experiment [2], in [3], in [4], in experiment [5] and in [6] was “inactive” each time. Also, the Potency result in experiment [7], in experiment [8], in experiment [9], in experiment [10], in experiment [11] and in experiment [13] was “inactive” in each case. Moreover, the call in experiment [12] and in experiment [14] was inactive.

Consider `Cc1ccccc1S(=O)(=O)O`, for which the Potency entry in experiment [1], in experiment [2], in experiment [3], in experiment [4], in experiment [5] and in experiment [6] was “inactive” throughout. In addition, the Potency entry in experiment [7], in [15], in experiment [8], in [9], in [10] and in [11] was “inactive” in each case. In addition, the Potency entry in experiment [13] and in experiment [16] was “inactive” throughout. In addition, the call in [12] and in [14] was inactive.

Regarding `CCCCc1nc2cccnc2n1Cc1ccc(-c2ccccc2-c2nnn[nH]2)cc1`, the Potency result in experiment [1], in experiment [17], in experiment [5], in experiment [15], in [9] and in [10] was “inactive” each time. Further, the Potency entry in experiment [11] and in experiment [16] was “inactive” each time. For the same molecule, the outcome in [12] and in experiment [14] was inactive.

Turning to `C[N+]1(CC2COC(c3ccccc3)(C3CCCCC3)O2)CCCCC1` (centres undefined), the Potency entry in experiment [1], in [2], in [3], in experiment [4], in experiment [17] and in experiment [5] was “inactive” throughout. Also, the Potency result in experiment [7], in experiment [15], in [8], in [9], in experiment [10] and in experiment [11] was “inactive” each time. Further, the Potency entry in experiment [13] is “inactive”. In [12], the outcome was inactive.

As for `CN1CCN(C(c2ccccc2)c2ccccc2)CC1`, the Potency entry in experiment [1], in experiment [2], in experiment [18], in [3], in experiment [19] and in [4] was “inactive” throughout. Moreover, the Potency entry in [17], in experiment [5], in [6], in [7], in [15] and in [8] was “inactive” in each case. In addition, the Potency entry in experiment [9], in experiment [10], in [11], in experiment [13] and in experiment [16] was “inactive” each time. The result in experiment [12] and in experiment [14] was inactive.

As to `CCCCC`, the Potency entry in experiment [1], in [2], in [18], in [3], in experiment [4] and in experiment [5] was “inactive” throughout. Besides, the Potency entry in experiment [6], in [7], in [15], in experiment [8], in experiment [9] and in experiment [10] was “inactive” in each case. Moreover, the Potency result in experiment [11] and in experiment [13] was “inactive” each time. In addition, the result in [12] was inactive. The Potency in experiment [16] was 27.1 µM (active).

`CCCCCCCCCCCCCCOS(=O)(=O)O`: the Potency result in experiment [20], in experiment [17], in [5], in experiment [7], in experiment [15] and in experiment [11] was “inactive” throughout. Further, the Potency entry in experiment [13] and in experiment [16] was “inactive” throughout. Besides, the Potency in experiment [3] was 30.6 µM (active); in [4], 61.1 µM (active); in [10], 30.6 µM (active). For the same molecule, the call in [12] was inactive.

On to `CCCn1cnc2c1c(=O)n(CCCCC(C)=O)c(=O)n2C`, for which the Potency result in experiment [1], in experiment [2], in experiment [18], in [3], in [19] and in experiment [4] was “inactive” in each case. For the same molecule, the Potency entry in experiment [17], in experiment [5], in experiment [7], in experiment [15], in experiment [8] and in experiment [9] was “inactive” each time. For the same molecule, the Potency entry in [10], in experiment [11], in experiment [13] and in experiment [16] was “inactive” throughout. The call in [12] and in [14] was inactive.
